Reference: PubChem BioAssay
Values without a mark were called inactive.

System: XIP peptide (Xip251-270) binding
Test: small-molecule binders of XIP peptide, primary screen, biochemical, small-molecule microarray, fluorescence 635/667 nm, 0.1 µg/mL protein (AID 1182)
Details: fluorescent protein binding, 635 nm, higher = more signal, called active from +8 up or from −8 down

Question: Which composite z-score does the source give for `CC(C)=CCCC(C)=CC(O)C1C=CC2C(=O)N(c3ccccc3)C(=O)C2N1Nc1ccc([N+](=O)[O-])cc1` (stereo not given) here?
Answer: 0.174

Question: With `COCCCNC(=O)[C@]1(Cc2ccccc2)N=C(c2ccc(OCCCO)cc2)O[C@@H]1c1ccccc1N=[N+]=[N-]` as the compound, how does the composite z-score read?
Answer: 0.829

Question: With `COCCOC(=O)N1C(=O)[C@@]2(c3cc(C#CCC(C(=O)OC)C(=O)OC)ccc31)[C@H](c1ccc(OCCO)cc1)N1[C@H](c3ccccc3)[C@H](c3ccccc3)OC(=O)[C@H]1[C@@H]2C(N)=O` as the compound, how does the composite z-score read?
Answer: 0.335

Question: Which composite z-score does the source give for `CN(C)CCCN1C(=O)[C@@]2(Cc3ccccc31)c1ccccc1C(=O)N(Cc1ccccc1)[C@H]2c1ccc(CO)cc1` here?
Answer: 0.0022

Question: For `CN(C)CCCCCCNC(=O)[C@@H]1C[C@@H]2C(=O)NCC(=O)N2[C@@H]1c1ccc(O)cc1`, which composite z-score is on record?
Answer: 1.82

Question: `O=[N+]([O-])c1ccc(C[n+]2ccc(-c3ccc(CO)cc3)cc2)o1` was tested. Which composite z-score did it give?
Answer: 0.406

Question: `COC(=O)[C@]1(Cc2ccccc2CN=[N+]=[N-])N=C(c2ccc(OCCCO)cc2)O[C@@H]1c1ccccc1` was tested. Which composite z-score did it give?
Answer: 0.0835

Question: For `CCCCCCC#C[Si](O[C@H](c1ccccc1)c1cn(Cc2cccc(Cl)c2)nn1)(C(C)C)C(C)C`, which composite z-score is on record?
Answer: -0.301

Question: How did the composite z-score turn out when `CN1C(=O)C2C=CC(C(O)c3ccc(F)cc3)N(N3CCCCC3)C2C1=O` (stereo not given) was run?
Answer: 0.612

Question: Which composite z-score does the source give for `COc1ccc([Si](C)(C)[C@H]2[C@H](CC(=O)N3CCC[C@H]3CO)O[C@@]3(C(=O)N(Cc4ccc(N5C(=O)c6cccc7cccc5c67)cc4)c4ccccc43)[C@@H]2C)cc1` here?
Answer: 0.531
